The target of assay [1] is Transcription factor E2F1 (Homo sapiens) (UniProt Q01094). The assay is described as follows: ATG_E2F_CIS: Attagene CIS-FACTORIAL HepG2 Assay for human E2F Transcription Factor 1 (AID 2282935). The note with it: HepG2 Attagene cis-reporter, E2F reporter RNA transcripts; actives raise or lower the signal. Summed up:
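In this cis-factorial format, endogenous factor activity drives transfected reporters in HepG2; transcripts collected at 24 h are quantified by fluorescence after RT-PCR and capillary separation.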

Assay [2] can be described thus: ATG_M_61_CIS: Attagene CIS-FACTORIAL HepG2 Assay for M61 Transcription Factor (Internal Marker) (AID 2282937). The note with it: HepG2 Attagene CIS-FACTORIAL M61 internal marker reporter; actives raise or lower the signal. Summed up: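 Readout is reporter mRNA by RT-PCR, fluorescent primer extension and capillary electrophoresis, with gain or loss fitted relative to DMSO. Transfected HepG2 cells carrying endogenous-TF-driven cis reporters were exposed to chemicals for 24 hours.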

The target of assay [3] is Hepatocyte nuclear factor 3-beta (Homo sapiens) (UniProt Q9Y261). The assay is described as follows: ATG_FoxA2_CIS: Attagene CIS-FACTORIAL HepG2 Assay for human Forkhead box A2 (FOXA2) (AID 2282942). The note with it: HepG2 cis-reporter transcription factor activity, 24 h; actives raise or lower the signal. A digest of the protocol: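 Endogenous transcription factor activity is captured via cis-element-driven reporter transcripts in transfected HepG2. Total RNA taken at 24 h post-dosing; labelled RT-PCR products resolved by capillary electrophoresis. Gain or loss fitted versus DMSO.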

The nature of assay [4]: ATG_FoxO_CIS: Attagene CIS-FACTORIAL HepG2 Assay for human Forkhead box O (FoxO) (AID 2282943). The note with it: HepG2 Attagene cis-reporter, FoxO element, mRNA; actives raise or lower the signal. A digest of the protocol:
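24 h chemical exposure, HepG2 with transient cis-MRTU transfection. RNA extraction, oligo(dT) RT, reporter-specific PCR, primer-extension labelling, HpaI digestion, CE fragment analysis; bidirectional fit, DMSO baseline.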

Assay [5] concerns the target Hypoxia-inducible factor 1-alpha (Homo sapiens) (UniProt Q16665). Briefly: ATG_HIF1a_CIS: Attagene CIS-FACTORIAL HepG2 Assay for human Hypoxia Inducible Factor 1 (HIF1A) (AID 2282951). The note with it: HepG2 Attagene cis-factorial HIF1a reporter transcription; actives raise or lower the signal. Summed up: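 Activity is fitted in both directions relative to DMSO. Reporter transcripts are read by RT-PCR, fluorescent primer extension and capillary electrophoresis after 24 h chemical treatment. The cells are HepG2 carrying transiently transfected cis-element-driven reporter units responding to endogenous factors.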

Assay [6] can be described thus: ATG_RORE_CIS: Attagene CIS-FACTORIAL HepG2 Assay for human RAR-related Orphan Receptor Element (RORE) (AID 2282959). The note with it: HepG2 Attagene cis-factorial RORE reporter, mRNA; actives raise or lower the signal. Summed up:
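RORE reporter transcripts reflecting endogenous factor activity were read after 24 h compound exposure of transfected HepG2 cells, using reverse transcription, PCR, fluorescent labelling and capillary electrophoresis sizing. Gain or loss fitted against DMSO.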

A short description of assay [7]: ATG_TGFb_CIS: Attagene CIS-FACTORIAL HepG2 Assay for human Transforming Growth Factor (TGF) (AID 2282967). The note with it: HepG2 Attagene CIS TGFb reporter, mRNA transcription; actives raise or lower the signal. Summed up: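 HepG2 cells transiently transfected with cis-promoter-driven multiplexed reporter units; 24 h compound exposure. Reporter mRNA measured by RT-PCR, 6-FAM labeling, HpaI digestion and capillary electrophoresis; bidirectional fit versus DMSO baseline.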

Assay [8] in a line: ATG_VDRE_CIS: Attagene CIS-FACTORIAL HepG2 Assay for human Vitamin D Receptor Element (VDRE) (AID 2282968). The note with it: HepG2 VDRE cis-reporter transcription, actives raise or lower the signal. A digest of the protocol:
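Transfected HepG2 reporter cells, chemical treatment 24 h. RNA isolated, cDNA amplified with reporter-specific primers, products analysed by capillary electrophoresis. Endpoint fitted in both directions versus DMSO.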

Assay [9] addresses X-box-binding protein 1 (Homo sapiens) (UniProt P17861). The assay is described as follows: ATG_Xbp1_CIS: Attagene CIS-FACTORIAL HepG2 Assay for human X-box Binding Protein 1 (XBP1) (AID 2282972). The note with it: HepG2 XBP1 cis-element reporter, Attagene multiplex; actives raise or lower the signal. A digest of the protocol: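 Reporter transcripts were quantified by RT-PCR with fluorescent primer extension and capillary electrophoresis after 24 h chemical exposure. Cells: transiently transfected HepG2 carrying cis-regulated reporter constructs; data fitted bidirectionally relative to DMSO.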

The target of assay [10] is Transcriptional activator Myb (Homo sapiens) (UniProt P10242). The assay is described as follows: ATG_Myb_CIS: Attagene CIS-FACTORIAL HepG2 Assay for human Myeloblastosis (Myb) Proto-Oncogene Transcription Factor (AID 2282986). The note with it: HepG2 Attagene CIS-FACTORIAL Myb reporter transcription; actives raise or lower the signal. Summed up: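 Reporter mRNA is quantified by RT-PCR and capillary electrophoresis 24 h after dosing HepG2 cells transfected with cis-regulated reporter units, which track endogenous transcription factor activity. Gain and loss of signal are fitted versus DMSO baseline.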

For assay [11], the target named is Nuclear respiratory factor 1 (Homo sapiens) (UniProt Q16656). The assay is described as follows: ATG_NRF1_CIS: Attagene CIS-FACTORIAL HepG2 Assay for human Nuclear Respiratory Factor 1 (NRF1) Orphan Gene (AID 2282987). The note with it: HepG2 NRF1 cis-element reporter, Attagene multiplex; actives raise or lower the signal. Summed up:
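Endogenous NRF1-driven reporter transcription in transfected HepG2 cells after 24 h treatment. Readout: RT-PCR products, 6-FAM labelled and resolved by capillary electrophoresis; changes fitted both directions relative to DMSO.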

The nature of assay [12]: ATG_NFI_CIS: Attagene CIS-FACTORIAL HepG2 Assay for human Nuclear Factor I (NFI) (AID 2282989). The note with it: HepG2 cis-regulatory reporter, NFI response element transcription; actives raise or lower the signal. A digest of the protocol: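 HepG2 cells transiently transfected with cis-element-driven multiplexed reporter transcription units, dosed for 24 h. Reporter mRNA quantified by RT-PCR, fluorescent labelling, HpaI digestion and capillary electrophoresis; bidirectional fit versus DMSO baseline.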

In assay [13] the target is Cellular tumor antigen p53 (Homo sapiens) (UniProt P04637). Briefly: ATG_p53_CIS: Attagene CIS-FACTORIAL HepG2 Assay for human p53 Transcription Factor (AID 2282994). The note with it: HepG2 p53 cis-element reporter, Attagene mRNA; actives raise or lower the signal. A digest of the protocol:
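Endogenous p53 activity read in transiently transfected HepG2 from a cis-element-driven reporter transcript after 24 h exposure. RNA reverse-transcribed, PCR-amplified, fluorescently labelled and sized by capillary electrophoresis; gain or loss fitted against DMSO baseline.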

Assay [14] has as its target Nuclear receptor subfamily 1 group I member 2 (Homo sapiens) (UniProt O75469). Briefly: ATG_PXR_TRANS: Attagene TRANS-FACTORIAL HepG2 Assay for human Pregnane X Receptor (PXR) (AID 2283008; active means hit-call score of the fitted dose curve at least 0.9, where 1 is the maximum). Summed up: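 Transactivation by exogenous PXR–GAL4 fusion measured as reporter transcript induction after 24 h compound treatment of transfected human HepG2 cells. Read-out via RT-PCR and capillary electrophoresis of labelled fragments, fitted upward relative to DMSO.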

A short description of assay [15]: ATG_XTT_Cytotoxicity: Cytotoxicity Assessment in the Attagene TRANS-FACTORIAL HepG2 Assay (AID 2283584; active means hit-call score of the fitted dose curve at least 0.9, where 1 is the maximum). Summed up:
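24 h chemical exposure of reporter-transfected HepG2; XTT signal loss vs DMSO indicates cytotoxicity.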

Assay [16] deals with Cellular tumor antigen p53 (Homo sapiens) (UniProt P04637). Briefly: TOX21_p53_BLA_p2_ratio: Tox21 HCT-116 p53 Agonism Beta-lactamase Assay, Ratio, Phase 2 (AID 2283592; active means hit-call score of the fitted dose curve at least 0.9, where 1 is the maximum). A digest of the protocol:
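DMSO-normalized, positive-direction endpoint derived from the 460 nm/530 nm FRET ratio in HCT116 p53 beta-lactamase reporter cells exposed 16 h at 37C and loaded with CCF4-AM for 2 h.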

Assay [17] is described as follows: ATG_AP_2_CIS: Attagene CIS-FACTORIAL HepG2 Assay for human Activator Protein 2 (AP-2) (AID 2282932). The note with it: HepG2 AP-2 cis-reporter, Attagene transcription factor profiling; actives raise or lower the signal. Summed up: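 Assay in transfected HepG2 with promoter-regulated reporters, 24 h incubation after dosing. Signal is reporter mRNA fluorescence (RT-PCR, capillary electrophoresis), analysed for both increases and decreases relative to DMSO controls.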

The nature of assay [18]: ATG_EGR_CIS: Attagene CIS-FACTORIAL HepG2 Assay for human Early Growth Response 1 (EGR1) (AID 2282938). The note with it: HepG2 Attagene CIS-FACTORIAL EGR reporter mRNA; actives raise or lower the signal. Summed up: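 After 24 h compound exposure, RNA from reporter-transfected HepG2 cells was reverse-transcribed, PCR-amplified, fluorescently labelled and resolved by capillary electrophoresis. EGR1 reporter transcript changes, up or down, were fitted against DMSO, reflecting endogenous transcription-factor activity.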

In assay [19] the target is Myc proto-oncogene protein (Homo sapiens) (UniProt P01106). Briefly: ATG_Myc_CIS: Attagene CIS-FACTORIAL HepG2 Assay for human Myelocytomatosis (Myc) Proto-Oncogene Transcription Factor (AID 2282990). The note with it: HepG2, Attagene cis-reporter transcription factor activity; actives raise or lower the signal. Summed up: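 DMSO-normalised, bidirectionally fitted reporter mRNA signal. HepG2 cells transfected with cis reporter constructs, treated 24 h; transcripts detected by RT-PCR, 6-FAM primer extension and CE.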

Assay [20] in a line: ATG_Ets_CIS: Attagene CIS-FACTORIAL HepG2 Assay for human Erythroblast Transformation Specific (ETS) (AID 2282941). The note with it: HepG2 ETS cis-reporter transcription, actives raise or lower the signal. Summed up: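 Endogenous transcription factor activity read as reporter mRNA via RT-PCR and capillary electrophoresis, with gain or loss fitted bidirectionally against DMSO. Human HepG2 liver cells, transiently transfected CIS reporter constructs, 24 h exposure.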

Records with an inconclusive call do not appear. Active and inactive are the calls of the source. How the source made its calls, unless noted: active means hit-call score of the fitted dose curve at least 0.9, where 1 is the maximum; inactive means score below 0.9.

Cellular tumor antigen p53 (Homo sapiens), sequence (P04637 whole entry, looked up): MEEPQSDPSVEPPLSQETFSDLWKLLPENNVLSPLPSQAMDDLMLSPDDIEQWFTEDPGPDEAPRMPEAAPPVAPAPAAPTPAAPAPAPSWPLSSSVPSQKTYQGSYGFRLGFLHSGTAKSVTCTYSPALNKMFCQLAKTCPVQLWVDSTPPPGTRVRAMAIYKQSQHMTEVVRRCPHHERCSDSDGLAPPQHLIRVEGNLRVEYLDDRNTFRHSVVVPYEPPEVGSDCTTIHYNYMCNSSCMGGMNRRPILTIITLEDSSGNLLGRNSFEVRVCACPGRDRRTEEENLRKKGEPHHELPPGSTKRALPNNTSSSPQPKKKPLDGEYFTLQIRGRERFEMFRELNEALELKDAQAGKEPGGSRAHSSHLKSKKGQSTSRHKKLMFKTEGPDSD
Nuclear receptor subfamily 1 group I member 2 (Homo sapiens), sequence (O75469 whole entry, looked up, the tested form may be a part): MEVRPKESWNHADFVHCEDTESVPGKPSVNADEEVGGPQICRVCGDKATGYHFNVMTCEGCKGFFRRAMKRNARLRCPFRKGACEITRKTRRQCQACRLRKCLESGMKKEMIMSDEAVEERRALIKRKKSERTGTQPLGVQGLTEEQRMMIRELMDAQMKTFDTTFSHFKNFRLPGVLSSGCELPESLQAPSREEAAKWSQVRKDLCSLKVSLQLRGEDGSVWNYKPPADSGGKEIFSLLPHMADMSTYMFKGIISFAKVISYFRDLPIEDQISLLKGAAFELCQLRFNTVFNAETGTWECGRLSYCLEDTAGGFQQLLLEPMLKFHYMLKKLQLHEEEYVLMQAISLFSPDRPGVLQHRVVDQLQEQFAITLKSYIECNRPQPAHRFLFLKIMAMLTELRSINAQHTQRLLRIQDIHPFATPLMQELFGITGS
Transcriptional activator Myb (Homo sapiens), sequence (P10242 whole entry, looked up): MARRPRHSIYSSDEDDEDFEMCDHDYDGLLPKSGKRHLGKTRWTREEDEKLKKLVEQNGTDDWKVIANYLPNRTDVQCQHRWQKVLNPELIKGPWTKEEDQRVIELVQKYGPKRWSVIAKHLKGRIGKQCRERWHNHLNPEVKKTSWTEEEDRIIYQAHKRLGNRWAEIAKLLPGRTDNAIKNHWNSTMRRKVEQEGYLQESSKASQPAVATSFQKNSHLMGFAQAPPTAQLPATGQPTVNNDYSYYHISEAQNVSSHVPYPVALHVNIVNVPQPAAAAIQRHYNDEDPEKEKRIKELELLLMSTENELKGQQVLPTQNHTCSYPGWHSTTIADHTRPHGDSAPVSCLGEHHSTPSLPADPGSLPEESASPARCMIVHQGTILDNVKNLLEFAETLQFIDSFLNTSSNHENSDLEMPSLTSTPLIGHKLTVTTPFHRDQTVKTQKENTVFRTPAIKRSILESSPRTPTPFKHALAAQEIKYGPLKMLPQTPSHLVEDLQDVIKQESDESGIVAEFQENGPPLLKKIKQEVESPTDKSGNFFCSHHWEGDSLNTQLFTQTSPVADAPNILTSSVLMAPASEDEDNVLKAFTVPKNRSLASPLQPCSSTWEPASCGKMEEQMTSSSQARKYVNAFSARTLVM
X-box-binding protein 1 (Homo sapiens), sequence (P17861 whole entry, looked up): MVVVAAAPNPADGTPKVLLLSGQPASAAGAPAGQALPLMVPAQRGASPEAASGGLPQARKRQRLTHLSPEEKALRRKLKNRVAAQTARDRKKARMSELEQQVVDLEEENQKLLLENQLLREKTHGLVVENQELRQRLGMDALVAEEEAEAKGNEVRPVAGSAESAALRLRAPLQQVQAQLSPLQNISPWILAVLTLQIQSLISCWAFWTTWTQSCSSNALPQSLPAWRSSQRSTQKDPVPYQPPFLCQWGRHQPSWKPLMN
Hypoxia-inducible factor 1-alpha (Homo sapiens), sequence (Q16665 whole entry, looked up): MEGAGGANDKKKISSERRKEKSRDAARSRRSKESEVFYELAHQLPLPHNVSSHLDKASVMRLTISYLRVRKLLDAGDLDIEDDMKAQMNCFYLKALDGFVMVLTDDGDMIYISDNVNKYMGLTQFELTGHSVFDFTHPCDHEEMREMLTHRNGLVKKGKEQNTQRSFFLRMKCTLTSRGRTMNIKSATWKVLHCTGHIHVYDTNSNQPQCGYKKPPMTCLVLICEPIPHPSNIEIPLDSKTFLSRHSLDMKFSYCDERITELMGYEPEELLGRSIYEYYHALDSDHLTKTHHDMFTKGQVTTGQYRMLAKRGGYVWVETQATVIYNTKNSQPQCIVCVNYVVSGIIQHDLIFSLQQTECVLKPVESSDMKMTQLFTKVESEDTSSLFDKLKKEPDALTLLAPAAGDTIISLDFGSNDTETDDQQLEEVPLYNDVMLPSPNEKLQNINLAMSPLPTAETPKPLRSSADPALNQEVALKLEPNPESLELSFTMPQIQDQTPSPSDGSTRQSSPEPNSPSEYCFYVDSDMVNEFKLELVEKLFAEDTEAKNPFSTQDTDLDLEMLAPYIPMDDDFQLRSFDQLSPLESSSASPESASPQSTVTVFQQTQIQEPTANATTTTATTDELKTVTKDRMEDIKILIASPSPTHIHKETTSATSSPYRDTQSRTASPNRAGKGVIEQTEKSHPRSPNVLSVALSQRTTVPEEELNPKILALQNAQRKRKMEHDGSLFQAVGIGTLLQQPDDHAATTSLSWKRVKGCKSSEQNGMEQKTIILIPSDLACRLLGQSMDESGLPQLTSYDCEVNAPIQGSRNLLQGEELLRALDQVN
Myc proto-oncogene protein (Homo sapiens), sequence (P01106 whole entry, looked up): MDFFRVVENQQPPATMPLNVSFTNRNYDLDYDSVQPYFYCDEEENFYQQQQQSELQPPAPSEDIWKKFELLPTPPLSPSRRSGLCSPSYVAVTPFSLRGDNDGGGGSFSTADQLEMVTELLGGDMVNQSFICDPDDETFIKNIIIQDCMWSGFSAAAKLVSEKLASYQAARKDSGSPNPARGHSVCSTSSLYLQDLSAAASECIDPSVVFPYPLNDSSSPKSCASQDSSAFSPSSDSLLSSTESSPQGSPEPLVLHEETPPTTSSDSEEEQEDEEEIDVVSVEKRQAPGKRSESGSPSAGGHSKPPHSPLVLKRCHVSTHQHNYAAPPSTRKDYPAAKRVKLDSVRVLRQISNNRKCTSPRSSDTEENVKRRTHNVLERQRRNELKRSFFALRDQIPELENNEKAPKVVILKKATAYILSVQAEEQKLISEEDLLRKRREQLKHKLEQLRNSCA
Hepatocyte nuclear factor 3-beta (Homo sapiens), sequence (Q9Y261 whole entry, looked up): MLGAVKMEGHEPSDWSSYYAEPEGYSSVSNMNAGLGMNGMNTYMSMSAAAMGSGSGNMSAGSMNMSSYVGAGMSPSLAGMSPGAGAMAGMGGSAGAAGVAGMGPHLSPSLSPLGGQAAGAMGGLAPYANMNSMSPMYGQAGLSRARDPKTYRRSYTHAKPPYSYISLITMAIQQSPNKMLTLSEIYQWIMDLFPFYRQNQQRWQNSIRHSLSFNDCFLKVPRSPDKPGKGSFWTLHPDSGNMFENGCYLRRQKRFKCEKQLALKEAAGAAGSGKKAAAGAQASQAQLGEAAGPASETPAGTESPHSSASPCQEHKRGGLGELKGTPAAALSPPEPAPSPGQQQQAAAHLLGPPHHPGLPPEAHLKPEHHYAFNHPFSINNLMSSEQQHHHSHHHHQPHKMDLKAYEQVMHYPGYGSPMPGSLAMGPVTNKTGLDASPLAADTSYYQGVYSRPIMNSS
Transcription factor E2F1 (Homo sapiens), sequence (Q01094 whole entry, looked up): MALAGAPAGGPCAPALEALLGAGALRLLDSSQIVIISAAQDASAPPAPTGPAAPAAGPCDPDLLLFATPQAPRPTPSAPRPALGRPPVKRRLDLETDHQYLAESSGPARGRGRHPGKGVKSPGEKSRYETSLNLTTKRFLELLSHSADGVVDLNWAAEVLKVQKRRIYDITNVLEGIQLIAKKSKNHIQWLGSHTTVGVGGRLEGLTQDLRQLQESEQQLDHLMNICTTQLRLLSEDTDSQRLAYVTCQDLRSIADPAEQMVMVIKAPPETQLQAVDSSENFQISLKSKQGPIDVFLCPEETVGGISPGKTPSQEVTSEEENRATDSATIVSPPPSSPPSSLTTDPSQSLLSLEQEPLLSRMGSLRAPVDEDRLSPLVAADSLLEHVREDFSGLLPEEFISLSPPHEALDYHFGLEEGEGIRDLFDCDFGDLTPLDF
Nuclear respiratory factor 1 (Homo sapiens), sequence (Q16656 whole entry, looked up): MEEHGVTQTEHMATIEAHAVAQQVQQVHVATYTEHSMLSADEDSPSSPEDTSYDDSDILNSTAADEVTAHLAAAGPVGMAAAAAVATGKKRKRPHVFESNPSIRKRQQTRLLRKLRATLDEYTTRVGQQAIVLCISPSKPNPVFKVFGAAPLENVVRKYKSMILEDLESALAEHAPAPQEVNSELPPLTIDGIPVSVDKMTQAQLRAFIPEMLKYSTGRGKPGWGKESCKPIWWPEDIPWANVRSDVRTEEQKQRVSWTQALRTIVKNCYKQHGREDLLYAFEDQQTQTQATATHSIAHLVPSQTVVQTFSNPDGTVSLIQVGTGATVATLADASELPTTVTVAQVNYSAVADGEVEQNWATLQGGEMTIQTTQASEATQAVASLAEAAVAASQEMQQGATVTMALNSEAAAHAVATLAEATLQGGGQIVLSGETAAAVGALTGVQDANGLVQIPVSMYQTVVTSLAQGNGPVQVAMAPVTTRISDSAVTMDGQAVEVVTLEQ

As to `CCCCCCCCCCC1CO1` (stereo unspecified), the result in assay [1], in [2], in assay [3], in assay [4], in assay [5] and in assay [6] was inactive. Further, the molecule was called inactive in [7], in [8], in assay [9], in [10], in assay [11] and in assay [12]. For the same molecule, the molecule was classed as inactive in assay [13], in assay [14], in assay [15] and in [16].

As to `CN(C)CCC(c1ccc(Cl)cc1)c1ccccn1` (stereo unspecified), the molecule was called inactive in assay [17], in assay [1], in [2], in assay [18], in [6] and in [7]. Besides, the call in [9], in assay [10], in [11], in assay [12], in [19] and in [13] was inactive. In addition, the call in [14] and in [15] was inactive.

On to `NC(N)=Nc1nc(CSCCC(N)=NS(N)(=O)=O)cs1`, for which the molecule was classed as inactive in [17], in [1], in assay [2], in assay [18], in assay [3] and in assay [4]. In addition, the result in assay [6], in assay [7], in assay [8], in assay [10], in [11] and in assay [12] was inactive. In addition, the result in assay [13], in assay [14], in assay [15] and in assay [16] was inactive.

A word on the AC50: it is the midpoint of the concentration-response curve, whichever way the signal moves. Consider `CC1=C(CC(=O)O)c2cc(F)ccc2/C1=C\c1ccc(S(C)=O)cc1` (stereo unspecified), for which the call in assay [18], in assay [20], in [3], in assay [4], in assay [6] and in assay [7] was inactive. In addition, the call in assay [10], in assay [11], in assay [12], in [19] and in assay [13] was inactive. The AC50 in assay [14] was 26.5 µM (active).

Consider `CC(C)CC(=O)O`, for which the molecule was called inactive in assay [17], in assay [1], in assay [2], in assay [18], in assay [20] and in [3]. For the same molecule, the result in assay [4], in assay [5], in [6], in assay [7], in [8] and in [9] was inactive. The result in [10], in [11], in assay [12], in assay [19], in [13] and in assay [15] was inactive. Further, in assay [16], the result was inactive.

For `CC(O)(P(=O)(O)O)P(=O)(O)O`, the outcome in assay [17], in assay [1], in [18], in assay [20], in [3] and in assay [4] was inactive. Moreover, the result in assay [7], in assay [9], in [10], in [11], in assay [12] and in assay [15] was inactive.

`CCCC(=O)OC/C=C(\C)CCC=C(C)C`: the molecule was called inactive in assay [17], in assay [1], in [2], in [18], in assay [3] and in assay [4]. The molecule was classed as inactive in [5], in assay [6], in [7], in [8], in assay [10] and in assay [11]. Further, the call in assay [12], in assay [14] and in assay [15] was inactive.

As to `CCCCC(CC)COC(=O)CS` (stereo unspecified), the result in assay [17], in assay [1], in assay [2], in assay [18], in assay [20] and in assay [3] was inactive. In addition, the molecule was called inactive in assay [5], in assay [7], in assay [9], in [10], in assay [11] and in [12]. The outcome in assay [13], in [14] and in [16] was inactive. Also, the AC50 in assay [8] was 26.4 µM (active).

Consider `COC(=O)CCSCCC(=O)OC`, for which the result in assay [17], in [1], in assay [2], in assay [18], in assay [20] and in assay [3] was inactive. Also, the molecule was classed as inactive in assay [5], in [6], in assay [7], in [9], in assay [10] and in assay [11]. In addition, the molecule was called inactive in assay [12], in assay [19], in assay [14] and in assay [15].

Source of the values: PubChem BioAssay (EPA / NIEHS).
